# APP 5UTR inh: inhibitors of APP translation via 5'UTR reporter, primary screen, APP 5'UTR luciferase, SH-SY5Y cells; SH-SY5Y APP 5'UTR-luciferase reporter, luminescence; inhibition, % at 2 µM; hit rate 0.82% among 190,000; AID 1285, 2008;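 active = inhibition above a set limit, derived from the sample mean plus 3 SD, cut at about 45% in these data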
# BaF3 tox: parental Ba/F3 cell viability inhibition, counter-screen for JAK2V617F inhibitor project, murine pro-B, CellTiter-Glo luminescence; CellTiter-Glo ATP luminescence; inhibition, % at 5.6 µM; hit rate 1.1% among 220,000; AID 1486, 2009;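 active = inhibition above a per-campaign cutoff, the mean inhibition of all tested compounds plus 3 SD, cut at about 27% in these data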;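 also: 0% = DMSO wells and 100% = JAK Inhibitor I control wells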
# KLF5 inh: KLF5 expression inhibitors, primary screen, DLD-1 cells, luminescence. DLD-1 KLF5 promoter-luciferase reporter. inhibition, % at 5 µM. hit rate 0.23% among 290,000;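 active = inhibition above a per-plate limit of that plate's mean compound inhibition plus 3 SD, cut at about 60% in these data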;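 also: 0% = DMSO wells and 100% = LY294002 at 200 µM; higher means less KLF5 promoter-driven luciferase light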
# IEC-6 cytotox: cytotoxicity in IEC-6 intestinal epithelial cells, primary screen, cytotoxicity control for KLF5 inhibitor project, cell-based, luminescence; IEC-6 cytotoxicity, luminescence viability; inhibition, % at 5 µM; hit rate 0.78% among 290,000; AID 1825, 2009; in the data active = inhibition above about 22%;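 also: 0% = plate median of test compound wells and 100% = cytotoxic reference compound wells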
# Ba/F3 V617F tox: reduced viability of JAK2V617F-dependent Ba/F3 cells, primary screen, JAK2V617F inhibitor project, cell-based, Ba/F3 EpoR-JAK2V617F, luminescence; ATP luminescence; inhibition, % at 5.6 µM; hit rate 1.1% among 220,000; AID 1446, 2008;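 active = inhibition above the campaign mean plus 3 SD over all tested compounds, cut at about 24% in these data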;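 also: cytokine-independent growth of Ba/F3 cells driven by EpoR plus mutant JAK2; 0% = DMSO-treated cells and 100% = JAK inhibitor I control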
# An asterisk follows results filed as active; nt = not tested or not shown. In the library only some 1.9% were active in any assay of this set; here they are far more common.
SMILES,APP 5UTR inh,BaF3 tox,KLF5 inh,IEC-6 cytotox,Ba/F3 V617F tox
CCCc1nc(SCC(=O)N2CCCCCC2)c2c(=O)n(C)c(=O)n(C)c2n1,nt,nt,-11,-5,nt
Cc1cc(/C=N/n2cnnc2)c(C)n1-c1ccc(OCc2ccc(Cl)cc2Cl)cc1,51*,5,57,-2,0
CC1=Nc2cc(C(=O)NCCCN3CCOCC3)ccc2Sc2c(C)ccc(C)c21,nt,nt,-8,18,nt
Cc1ccc(CSc2nc3ccccc3cc2C=O)cc1,94*,3,7,-2,2
Cn1c(O)c(N=NC(=S)Nc2ccccc2F)c2cc(S(=O)(=O)N3CCOCC3)ccc21,46*,6,-6,-8,0
CCCCCOc1ccc(Br)cc1CSC(=N)N,63*,47*,25,49*,60*
O=Cc1c(NC2CCCCC2)c2ccccc2[nH]c1=O,nt,nt,-42,0,nt
Cc1ccccc1CN1CCCOCCS1(=O)=O,nt,nt,-24,-3,nt
CC1=CC(=O)C(C(C)C)=C/C1=N/OS(=O)(=O)c1ccccc1,nt,104*,-15,-1,99*
O=C(Nc1ccc([N+](=O)[O-])cc1)c1ccc(Cn2cc([N+](=O)[O-])cn2)cc1,5,46*,43,12,46*
O=C(NNC(=O)c1oc2ccccc2c1-n1cccc1)c1ccco1,2,-1,-6,-9,-1
CC1=NN(c2ccccc2)C(=O)/C1=C\c1cc(C)n(-c2cccnc2)c1C,nt,-3,-4,-2,3
COc1ccccc1-c1nnc(NC(=O)c2ccc3c(c2)OCO3)s1,46*,1,-42,1,-2
O=C1CCCC(=NCc2ccco2)C1,20,-1,-7,2,-2
O=C(O)/C=C\C(=O)Nc1ccccc1C#Cc1ccccc1,-73,13,-94,-5,10
O=S(=O)(c1ccc(NC(=S)NCc2ccc(F)cc2)cc1)N1CCOCC1,nt,nt,-16,0,nt
O=C(N/N=C/c1ccc[nH]1)c1ccc(COc2cccc3cccnc23)cc1,46*,80*,-22,39*,87*
Cn1c(C(=O)OC(C(=O)NCc2ccco2)c2ccncc2)cc2sccc21 (stereo unspecified),6,3,-29,-1,-2
CCC(C)[C@H](NS(=O)(=O)c1ccc(C)cc1)C(=O)N1CCC(C(=O)N[C@@H](Cc2ccccc2)C(=O)O)CC1 (stereo partly specified),nt,nt,1,-2,nt
NS(=O)(=O)c1ccc(CNC(=O)/C=C/c2ccco2)cc1,nt,56*,0,2,93*
CCC(C)(C)c1ccc(OCCCC[n+]2cccc(C)c2C)c(C(C)(C)CC)c1,nt,99*,41,22,99*
C[N+](C)(C)CCN(Cc1ccc(Cl)cc1)c1ccccn1,0,29*,-19,4,33*
CCN(CC(=O)NCc1ccc(F)cc1)C(=O)CN1CCN(c2ccc(OC)cc2)CC1,nt,nt,-13,1,nt
C[C@@H](C(=O)Nc1nc(-c2ccccn2)cs1)N1C(=O)C2CCCCC2C1=O (stereo partly specified),nt,0,-41,-1,-3
CC(=O)Cn1ncc(Br)c(Br)c1=O,97*,-3,-33,102*,5
SMILES,APP 5UTR inh,BaF3 tox,KLF5 inh,IEC-6 cytotox,Ba/F3 V617F tox
COC(=O)c1ccccc1NC(=O)C1CCN(C(=O)c2ccc(OC)cc2)CC1,-1,1,-20,-3,1
CC[N+]1(CC)CC2CCC(C)(C1)C2(C)C (stereo unspecified),-18,9,13,6,-2
CCCCN(Cc1ccccc1)S(=O)(=O)c1ccc2[nH]c(=O)oc2c1,49*,4,-3,12,4
COc1ccc(OC)c(NC(=O)COC(=O)CSc2ccc(Cl)cc2)c1,15,6,-20,0,-1
COC(=O)C(COC(=O)c1c(F)cccc1F)NC(=O)c1c(F)cccc1F (stereo unspecified),nt,nt,0,4,nt
CC1CC(=O)c2c(cc3c(-c4c(O)cc(O)c5c(O)c6c(cc45)OC(C)CC6=O)c(O)cc(O)c3c2O)O1 (stereo unspecified),50*,-9,-28,-8,3
CCC(c1nnc(SCC(=O)Nc2cccnc2Cl)n1-c1ccccc1)N(C)C (stereo unspecified),-2,0,-6,2,0
OC(CNCCc1ccc(Cl)cc1)COc1ccc2ccccc2c1 (stereo unspecified),-4,0,2,8,3
COc1cccc(CC2(CO)CCN(Cc3ccc4cccc(F)c4n3)CC2)c1,-6,7,11,2,3
CCc1nnc(N/N=C/c2cccs2)n1N,14,0,-18,94*,3
CCOC(=O)c1c(NC(C)=O)sc2c(O)c(Br)cc(Br)c12,-10,1,-12,-3,-4
Cn1cc(C(=O)Nc2ccc(F)c(F)c2)cn1,50*,2,-21,3,-2
Cc1nn(-c2ccc(Cl)cc2)c2[nH]c(CCl)cc(=O)c12,nt,nt,-8,2,nt
O=C(NC(CSCc1ccccc1)C(=O)N/N=C/c1ccc(O)cc1O)c1ccc([N+](=O)[O-])cc1 (stereo unspecified),50*,9,33,20,7
O=C(Nc1ccc2c(c1)OCO2)c1cc(-c2ccc(O)cc2)on1,nt,nt,-80,6,nt
CCCCOC(=O)C[N+](C)(C)CCOC1CC2CCC1(C)C2(C)C (stereo unspecified),-24,58*,-14,2,54*
CN(C)c1ccc(-c2nc3ccccc3n2C)cc1,-98,53*,-14,12,44*
ON/C=N/C(=S)Nc1ncc(C(F)(F)F)cc1Cl,2,62*,-64,3,56*
COc1ccc(-n2c(-c3ccccc3)c[n+]3c2CCC3)cc1,nt,63*,-25,2,75*
COc1ccc(N2CCN(C(=O)C3(C)CC3(Cl)Cl)CC2)cc1 (stereo unspecified),-12,8,-35,-4,0
CCOC(=O)N1CCC(NS(=O)(=O)c2ccc(C#N)cc2)CC1,nt,1,0,4,4
CCC(=O)NC(c1ccc(C)cc1)c1cc([N+](=O)[O-])c2cccnc2c1O (stereo unspecified),26,9,-1,1,3
O=C1NC(=Nc2ccccc2)SC1Cc1cccc(Cl)c1Cl (stereo unspecified),6,6,-21,0,0
O=C(N/N=C/c1ccc(OC(=O)c2ccc(Br)cc2)cc1)c1ccncc1,nt,nt,-13,-6,nt
Cc1ccc(/C=N/NC(=O)c2cc(-c3cccnc3)nc3ccccc23)cc1,68*,3,-6,5,3

# Screening data deposited in PubChem BioAssay by several laboratories.
